# Data as given in article PMC12864922, “TDP-43 directly inhibits mRNA accumulation in neurites through modulation of mRNA stability”.
# In all, about 9,900 sequences were measured (“r (bound/input frequency ratio)”: median about 0.7, highest 2% from about 6.5 on). The sample as a whole holds a higher share of the highest values than the screen did.
# B1: ENSMUSG00000022095.188|Fam160b2 (ssRNA)
# RNA: GGGAGUUCUACAGUCCGACGAUCGCUUCGAUAUCCGCAUGCUAGCAGUUGUUGGCUUCCCUCCUGGGCAAGGAGGAGCAGGCCAGAGCCCCUUUUGCUUCCUUUUCCUGCCCAUGCCACCUCUCGAAGCCGGGCACAGGUUGCCAGGAGGUGACAUGAAAGAGGAGGAAACUCCAUGACCUCUACAUCCCCCGCAGUCCUCCCAGCGGGGGAGGACUUCUCUGCUGCUCCGAAGAACAUCAUGCACUCCUGUGUGUGUGUGUGAGUGUGUGUGUGUGUGUGUGUGUGUGUGUGUGUGUAUGUGCUCUUGCGGUCGCACUAGUGUGGAAUUCUCGGGUGUCAAGG
# B2: ENSMUSG00000022095.187|Fam160b2 (ssRNA)
# RNA: GGGAGUUCUACAGUCCGACGAUCGCUUCGAUAUCCGCAUGCUAAGGCCUGCAGUUGUUGGCUUCCCUCCUGGGCAAGGAGGAGCAGGCCAGAGCCCCUUUUGCUUCCUUUUCCUGCCCAUGCCACCUCUCGAAGCCGGGCACAGGUUGCCAGGAGGUGACAUGAAAGAGGAGGAAACUCCAUGACCUCUACAUCCCCCGCAGUCCUCCCAGCGGGGGAGGACUUCUCUGCUGCUCCGAAGAACAUCAUGCACUCCUGUGUGUGUGUGUGAGUGUGUGUGUGUGUGUGUGUGUGUGUGUGUGUGCUCUUGCGGUCGCACUAGUGUGGAAUUCUCGGGUGUCAAGG
# B3: ENSMUSG00000022095.189|Fam160b2 (ssRNA)
# RNA: GGGAGUUCUACAGUCCGACGAUCGCUUCGAUAUCCGCAUGCUAGUUGGCUUCCCUCCUGGGCAAGGAGGAGCAGGCCAGAGCCCCUUUUGCUUCCUUUUCCUGCCCAUGCCACCUCUCGAAGCCGGGCACAGGUUGCCAGGAGGUGACAUGAAAGAGGAGGAAACUCCAUGACCUCUACAUCCCCCGCAGUCCUCCCAGCGGGGGAGGACUUCUCUGCUGCUCCGAAGAACAUCAUGCACUCCUGUGUGUGUGUGUGAGUGUGUGUGUGUGUGUGUGUGUGUGUGUGUGUGUAUGUGUGUGUACUCUUGCGGUCGCACUAGUGUGGAAUUCUCGGGUGUCAAGG
# B4: ENSMUSG00000061578.732|Ksr2 (ssRNA)
# RNA: GGGAGUUCUACAGUCCGACGAUCGCUUCGAUAUCCGCAUGCUAGGGGUCAUUGUUCAAUCCUGUAUCAAGACCUUGGAGUUGUCUAAGGCUGUGGGUUUUAAAUACCUGCUGCAGGCCUCCCAUCUCUGGCUCUUUGUUUCCACUCUGGCCCAAGUUUGAGUCUCCAUAUGGGCCCUUCCUGUCCUCAUGCCCUGCCUGUCUUCAUUCCACCCAUCCACCCUCCUAAGGAUUGGUCUUGUUCCGAGAGUGAUCCUGGUAACGCCAAGCCUCCCUCUGCCCCUGUGUUGGCUUCUGUGACGGACCUCUUGCGGUCGCACUAGUGUGGAAUUCUCGGGUGUCAAGG
# B5: ENSMUSG00000061578.853|Ksr2 (ssRNA)
# RNA: GGGAGUUCUACAGUCCGACGAUCGCUUCGAUAUCCGCAUGCUAAAGCAAAGAGCAAUACAGGAAAAGGUCAGGGGUGAGAUGUGUCAUUGCCACUUCCUCCAGCUAGGACCUUUGAGCAUCACAUUGUGAAGCCAUCCAGGGACUUGGGGGUUAGGUCAGAGGUAUCAAUACAUCUCCGGAAACAUCGUCACAGAUACCUAGAGGUACUUCAUUGAUCCCUUGAAAAGCAUGUCUUAAUUCUGUUAAGAUGUCAAUCAAGAUUACACAUCUCACUGCUUCACAGGCCAUCAGGGCCCCAUUCUCUCUUGCGGUCGCACUAGUGUGGAAUUCUCGGGUGUCAAGG
# B6: ENSMUSG00000022095.187|Fam160b2|213:226;228:260 (ssRNA)
# RNA: GGGAGUUCUACAGUCCGACGAUCGCUUCGAUAUCCGCAUGCUAAGGCCUGCAGUUGUUGGCUUCCCUCCUGGGCAAGGAGGAGCAGGCCAGAGCCCCUUUUGCUUCCUUUUCCUGCCCAUGCCACCUCUCGAAGCCGGGCACAGGUUGCCAGGAGGUGACAUGAAAGAGGAGGAAACUCCAUGACCUCUACAUCCCCCGCAGUCCUCCCAGCGGGGGAGGACUUCUCUGCUGCUCCGAAGAACAUCAUGCACUCCACACACACACACACACACACACACACACACACACACACACACACACACCUCUUGCGGUCGCACUAGUGUGGAAUUCUCGGGUGUCAAGG
# B7: ENSMUSG00000022095.185|Fam160b2|225:238;240:260 (ssRNA)
# RNA: GGGAGUUCUACAGUCCGACGAUCGCUUCGAUAUCCGCAUGCUAUUACCUCACAACAGGCCUGCAGUUGUUGGCUUCCCUCCUGGGCAAGGAGGAGCAGGCCAGAGCCCCUUUUGCUUCCUUUUCCUGCCCAUGCCACCUCUCGAAGCCGGGCACAGGUUGCCAGGAGGUGACAUGAAAGAGGAGGAAACUCCAUGACCUCUACAUCCCCCGCAGUCCUCCCAGCGGGGGAGGACUUCUCUGCUGCUCCGAAGAACAUCAUGCACUCCACACACACACACACACACACACACACACACACACACCUCUUGCGGUCGCACUAGUGUGGAAUUCUCGGGUGUCAAGG
# B8: ENSMUSG00000022095.195|Fam160b2 (ssRNA)
# RNA: GGGAGUUCUACAGUCCGACGAUCGCUUCGAUAUCCGCAUGCUAAGCCCCUUUUGCUUCCUUUUCCUGCCCAUGCCACCUCUCGAAGCCGGGCACAGGUUGCCAGGAGGUGACAUGAAAGAGGAGGAAACUCCAUGACCUCUACAUCCCCCGCAGUCCUCCCAGCGGGGGAGGACUUCUCUGCUGCUCCGAAGAACAUCAUGCACUCCUGUGUGUGUGUGUGAGUGUGUGUGUGUGUGUGUGUGUGUGUGUGUGUGUAUGUGUGUGUAUAUGUGUGUGUGUGUGUGUAUGUGUGUGUGUGUGUGCUCUUGCGGUCGCACUAGUGUGGAAUUCUCGGGUGUCAAGG
# B9: ENSMUSG00000022095.197|Fam160b2 (ssRNA)
# RNA: GGGAGUUCUACAGUCCGACGAUCGCUUCGAUAUCCGCAUGCUAUUCCUUUUCCUGCCCAUGCCACCUCUCGAAGCCGGGCACAGGUUGCCAGGAGGUGACAUGAAAGAGGAGGAAACUCCAUGACCUCUACAUCCCCCGCAGUCCUCCCAGCGGGGGAGGACUUCUCUGCUGCUCCGAAGAACAUCAUGCACUCCUGUGUGUGUGUGUGAGUGUGUGUGUGUGUGUGUGUGUGUGUGUGUGUGUAUGUGUGUGUAUAUGUGUGUGUGUGUGUGUAUGUGUGUGUGUGUGUGUGAGUGAGUGUGCUCUUGCGGUCGCACUAGUGUGGAAUUCUCGGGUGUCAAGG
# B10: ENSMUSG00000022095.198|Fam160b2 (ssRNA)
# RNA: GGGAGUUCUACAGUCCGACGAUCGCUUCGAUAUCCGCAUGCUAUUCCUGCCCAUGCCACCUCUCGAAGCCGGGCACAGGUUGCCAGGAGGUGACAUGAAAGAGGAGGAAACUCCAUGACCUCUACAUCCCCCGCAGUCCUCCCAGCGGGGGAGGACUUCUCUGCUGCUCCGAAGAACAUCAUGCACUCCUGUGUGUGUGUGUGAGUGUGUGUGUGUGUGUGUGUGUGUGUGUGUGUGUAUGUGUGUGUAUAUGUGUGUGUGUGUGUGUAUGUGUGUGUGUGUGUGUGAGUGAGUGUGUGUGUGCUCUUGCGGUCGCACUAGUGUGGAAUUCUCGGGUGUCAAGG
# B11: ENSMUSG00000022095.196|Fam160b2 (ssRNA)
# RNA: GGGAGUUCUACAGUCCGACGAUCGCUUCGAUAUCCGCAUGCUAUUUUGCUUCCUUUUCCUGCCCAUGCCACCUCUCGAAGCCGGGCACAGGUUGCCAGGAGGUGACAUGAAAGAGGAGGAAACUCCAUGACCUCUACAUCCCCCGCAGUCCUCCCAGCGGGGGAGGACUUCUCUGCUGCUCCGAAGAACAUCAUGCACUCCUGUGUGUGUGUGUGAGUGUGUGUGUGUGUGUGUGUGUGUGUGUGUGUGUAUGUGUGUGUAUAUGUGUGUGUGUGUGUGUAUGUGUGUGUGUGUGUGUGAGUGCUCUUGCGGUCGCACUAGUGUGGAAUUCUCGGGUGUCAAGG
# B12: ENSMUSG00000022095.181|Fam160b2 (ssRNA)
# RNA: GGGAGUUCUACAGUCCGACGAUCGCUUCGAUAUCCGCAUGCUAAGAGCACUCGGGCGGCGCCAGGCAUUACCUCACAACAGGCCUGCAGUUGUUGGCUUCCCUCCUGGGCAAGGAGGAGCAGGCCAGAGCCCCUUUUGCUUCCUUUUCCUGCCCAUGCCACCUCUCGAAGCCGGGCACAGGUUGCCAGGAGGUGACAUGAAAGAGGAGGAAACUCCAUGACCUCUACAUCCCCCGCAGUCCUCCCAGCGGGGGAGGACUUCUCUGCUGCUCCGAAGAACAUCAUGCACUCCUGUGUGUGUGUGCUCUUGCGGUCGCACUAGUGUGGAAUUCUCGGGUGUCAAGG
# B13: ENSMUSG00000058297.304|Spock2|17:22 (ssRNA)
# RNA: GGGAGUUCUACAGUCCGACGAUCGCUUCGAUAUCCGCAUGCUAAGUGAGGGCAGCCCCCACACACGUGGAAGAGGCUGGGCAGCUAGCUACUGGGGACCUUGUGCUGAGGCUUCCAGGACAAAGCCCCAGUCUGGCUCUCCCCCAGCCUCUCAGGGGCACUGGCUGGUCACAUCCACUGAGUAUUGAUCGGUUGGACUUUAGGGAAGAGCCUCCUCCUUCCCAUUCCUUUCUGCCACCCUGGAAUGGCCACCUUAAUCGUCAUCUCCUCGGGGGGAAUACGGAAAUGUCACCAAGCUCCAUAACUCUUGCGGUCGCACUAGUGUGGAAUUCUCGGGUGUCAAGG
# Molecular target: TDP-43 (Homo sapiens, UniProt Q13148 1-414)
# Sequence (Q13148 whole entry): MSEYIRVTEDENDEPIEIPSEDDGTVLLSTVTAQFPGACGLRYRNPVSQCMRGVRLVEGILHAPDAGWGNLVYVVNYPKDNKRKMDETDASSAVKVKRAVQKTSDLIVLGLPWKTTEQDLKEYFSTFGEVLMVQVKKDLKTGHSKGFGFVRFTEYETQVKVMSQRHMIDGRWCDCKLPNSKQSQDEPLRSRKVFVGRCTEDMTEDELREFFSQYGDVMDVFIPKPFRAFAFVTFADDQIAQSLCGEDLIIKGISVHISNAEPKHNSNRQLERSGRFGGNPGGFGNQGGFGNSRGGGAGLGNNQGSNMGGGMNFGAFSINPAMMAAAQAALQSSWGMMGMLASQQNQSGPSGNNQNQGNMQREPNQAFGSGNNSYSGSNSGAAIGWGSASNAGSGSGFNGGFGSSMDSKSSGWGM
# Assay: RNA Bind-n-Seq with designed 260-mer pool; 25 mM Tris-HCl, 150 mM KCl, 3 mM MgCl2, BSA (printed 500 mg/mL), 20 units/mL SUPERase IN; pH not stated; 500 nM RNA pool, 1 h, 4 C; TDP-43 5, 50, 500 nM; high values mean tight binding
# Settings: protein: recombinant; tags: SBP (GST cleaved off with PreScission; pGEX-GST-SBP)
# How it was run: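 In 25 mM Tris-HCl, 150 mM KCl, 3 mM MgCl2, BSA and SUPERase IN, 500 nM of an in vitro-transcribed 260-nt 3′ UTR oligo pool was incubated for 1 h at 4 °C with SBP-tagged TDP-43 (5, 50 or 500 nM) captured on streptavidin beads. RNA remaining after washes was biotin-eluted, reverse transcribed, PCR-amplified and sequenced. Binding, R, is the bound-sample abundance of each oligo, normalized to mapped reads, divided by its abundance in input. Each duplicate used a separate, independent protein batch.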
row,Binder,binding signal
1,B1,7.09 R (bound/input frequency ratio)
2,B2,6.28 R (bound/input frequency ratio)
3,B3,5.45 R (bound/input frequency ratio)
4,B4,1.54 R (bound/input frequency ratio)
5,B5,0.223 R (bound/input frequency ratio)
6,B6,1.89 R (bound/input frequency ratio)
7,B7,2.7 R (bound/input frequency ratio)
8,B8,9.34 R (bound/input frequency ratio)
9,B9,6.5 R (bound/input frequency ratio)
10,B10,10 R (bound/input frequency ratio)
11,B11,6.8 R (bound/input frequency ratio)
12,B12,0.283 R (bound/input frequency ratio)
13,B13,0.535 R (bound/input frequency ratio)
